Measurements: PubChem BioAssay (Tox21)
Values joined by “and” are separate entries in the source; they are usually repeats but may differ in a detail not shown here. Equal values may be shown once. Records with an inconclusive call do not appear. Entries that show only a call come without a potency. The source holds several records for some structures; these can differ, active in one and inactive in another. Active and inactive are the calls of the source. Unless noted, calls come from the whole dose curve; as a rule, active = well fitted curve in the direction sought with a large enough effect in the repeat runs; inconclusive = weak or mixed curves; inactive = no such curve, though single readings can be large; an effect the other way counts as inactive or inconclusive.

How the values were obtained:
[1] = qHTS assay for small molecule agonists of the p53 signaling pathway (AID 651631; calls by dose curve; note: nearly all actives have a fitted effect of over 15% in size; note: potency is the fitted concentration of half-maximal effect)
Method in brief: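 We treat p53RE-bla HCT-116 cells with compounds for 16 h at 37 °C, add LiveBLAzer B/G FRET substrate for 2 h at room temperature, and measure fluorescence intensity.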

[2] = qHTS assay for small molecules that induce genotoxicity in human embryonic kidney cells expressing luciferase-tagged ATAD5 (AID 651632); note: nearly all actives have a fitted effect of over 15% in size
Method in brief: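 Quantitative HTS in HEK293T expressing luciferase-tagged ATAD5, whose levels rise upon DNA damage. Exposure ran 16 hr at 37C and 5% CO2, with luminescence read 30 min after Amplite addition at room temperature.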

[3] = qHTS assay for small molecule agonists of the p53 signaling pathway - cell viability (AID 651633; calls by dose curve;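 note: p53RE-bla HCT reporter cells with a stable beta-lactamase p53 reporter; series mostly up to about 83 µM; nearly all actives have a fitted effect of over 30% in size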)
Method in brief: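 Viability counter-read: CellTiter-Glo luminescence (30 min, room temperature) in the same p53RE-bla plates. These plates had been exposed to compounds for 16 h at 37 C.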

[4] = qHTS assay for small molecules that induce genotoxicity in human embryonic kidney cells expressing luciferase-tagged ATAD5 - cell viability (AID 651634; calls by dose curve; note: nearly all actives have a fitted effect of over 25% in size; note: potency is the fitted concentration of half-maximal effect)
Method in brief: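 After 15.5 hr incubation with compound at 37C, 5% CO2, HEK293T ATAD5-luciferase cells received CellTiter-Fluor reagent; fluorescence intensity was quantified following 30 min at 37C.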

[5] = qHTS assay for small molecule disruptors of the mitochondrial membrane potential - cell viability (AID 720634; calls by dose curve;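 note: human HepG2 liver cancer cells; series mostly up to about 83 µM; nearly all actives have a fitted effect of over 20% in size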)
Method in brief: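 ATP-based luminescent viability readout (CellTiter-Glo, 30 min, room temperature) in HepG2 cells multiplexed with the m-MPI membrane potential dye; compound exposure lasted 1 hr at 37 C.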

[6] = qHTS assay for small molecule disruptors of the mitochondrial membrane potential (AID 720635); note: potency is the fitted concentration of half-maximal effect
Method in brief: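 Mitochondrial membrane potential tracked with Mito-MPS dye, red aggregates (ex 540/em 590 nm) against green monomers (ex 490/em 535 nm). Compound treatment 1 hr at 37C, dye 30 min in HepG2.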

[7] = qHTS assay to test for compound auto fluorescence at 590 nm (red) in HepG2 cells (AID 720674)
Method in brief: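 1 hr compound incubation on HepG2 cells, 37 C, 5% CO2; plate read ex 540 nm / em 590 nm; intensities reported as Rose Bengal sodium equivalents.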

[8] = qHTS assay to test for compound auto fluorescence at 535 nm (green) in HepG2 cells (AID 720675)
[9] = qHTS assay to test for compound auto fluorescence at 460 nm (blue) in HEK293 cells (AID 720678)
Method in brief: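 HEK293 cells (2,000 per well, medium with 10% dialyzed FBS) attached for 4-5 hr at 37C, then received compound and stood overnight at 37C, 5% CO2. Blue fluorescence was read at Ex/Em 405/460 nm and expressed relative to triamterene.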

[10] = qHTS assay to test for compound auto fluorescence at 590 nm (red) in HEK293 cells (AID 720679)
Method in brief: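 HEK293 cells (2,000/well, medium with 10% dialyzed FBS) attached for 4-5 hr at 37C, received 23 nL compound and were incubated overnight at 37C, 5% CO2. Red fluorescence was then read at 540/590nm Ex/Em, referenced to Rose Bengal sodium.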

SMILES	Potency [1]	Potency [2]	Potency [3]	Potency [4]	Potency [5]	Potency [6]	outcome [7]	outcome [8]	outcome [9]	outcome [10]	fluorescence, relative to Rose Bengal [7]	fluorescence, % of fluorescein control [8]	fluorescence, % of triamterene [9]	fluorescence, % of fluorescent control [10]
COCC(=O)N(c1c(C)cccc1C)N1CCOC1=O	inactive	inactive	inactive	inactive	inactive	inactive	inactive	inactive	inactive	inactive	–	–	–	–
Cc1coc2c1CCC(C)C2 (centres undefined)	inactive	inactive	inactive	inactive	inactive	25.1 µM (active)	inactive	inactive	inactive	inactive	–	–	–	–
O=C(NCO)NCO	inactive	inactive	inactive	inactive	inactive	inactive	inactive	inactive	inactive	inactive	–	–	–	–
OC(Cn1cncn1)(c1ccc(F)cc1)c1ccccc1F (centres undefined)	inactive	inactive	inactive	inactive	inactive	inactive	inactive	inactive	inactive	inactive	–	–	–	–
O=P(O)(Oc1ccccc1)Oc1ccccc1	inactive	inactive	inactive	inactive	inactive	inactive	inactive	inactive	inactive	inactive	–	–	–	–
OC(c1ccccc1)(c1ccccc1)C1CCNCC1	inactive	inactive	inactive	inactive	inactive	inactive	–	–	–	–	0.0965% [at 18.6 µM] (inactive)	0.0225% [at 18.6 µM] (inactive)	-0.0368% [at 18.6 µM] (inactive)	-0.0312% [at 18.6 µM] (inactive)
NC(=S)C(N)=S	inactive	inactive	inactive	inactive	inactive	inactive	inactive	inactive	inactive	inactive	–	–	–	–
OC(c1ccc(F)cc1)(c1cncnc1)c1ccccc1Cl (centres undefined)	inactive	inactive	inactive	inactive	inactive	inactive	inactive	inactive	inactive	inactive	–	–	–	–
C[C@]1(O)CC[C@H]2[C@@H]3CCC4=CC(=O)CC[C@]4(C)[C@@]3(F)[C@@H](O)C[C@@]21C	inactive	inactive	inactive	inactive	inactive	inactive	inactive	inactive	inactive	inactive	–	–	–	–
Cc1ncc(CNC(=O)N(CCCl)N=O)c(N)n1	inactive	inactive	inactive	inactive	inactive	inactive	inactive	inactive	inactive	inactive	–	–	–	–
CC(C)NCC(O)c1ccc(N)c(C#N)c1 (centres undefined)	inactive	inactive	inactive	inactive	inactive	inactive	inactive	inactive	inactive	inactive	–	–	–	–
Nc1ccccc1Cl	inactive	inactive	inactive	inactive	inactive	inactive	inactive	inactive	inactive	inactive	–	–	–	–
C[C@@H]1CN(C2CCC(C#N)(c3ccc(F)cc3)CC2)CC[C@]1(C(=O)O)c1ccccc1 (some centres undefined)	inactive	inactive	inactive	inactive	inactive	inactive	–	–	–	–	-0.0454% [at 18.6 µM] (inactive)	-0.0057% [at 18.6 µM] (inactive)	0.0981% [at 18.6 µM] (inactive)	0.571% [at 18.6 µM] (inactive)
O=C(CCCN1CCC(n2c(=O)[nH]c3ccccc32)CC1)c1ccc(F)cc1	inactive	inactive	inactive	inactive	inactive	inactive	–	–	–	–	-0.608% [at 18.6 µM] (inactive)	0.0365% [at 18.6 µM] (inactive)	0.114% [at 18.6 µM] (inactive)	0.426% [at 18.6 µM] (inactive)
CCS(=O)(=O)C(C)(C)S(=O)(=O)CC	inactive	inactive	inactive	inactive	inactive	inactive	inactive	inactive	inactive	inactive	–	–	–	–
COP(=S)(OC)Oc1ccc(S(N)(=O)=O)cc1	inactive	inactive	inactive	inactive	inactive	inactive	inactive	inactive	inactive	inactive	–	–	–	–
CCCSC(=O)N(CCC)CCC	inactive	inactive	inactive	inactive	inactive	inactive	inactive	inactive	inactive	inactive	–	–	–	–
NC1=NC(=O)C(c2ccccc2)O1 (centres undefined)	inactive	inactive	inactive	inactive	inactive	inactive	inactive	inactive	inactive	inactive	–	–	–	–
[As]#[In]	inactive	inactive	inactive	inactive	inactive	inactive	inactive	inactive	inactive	inactive	–	–	–	–
ClCC(Cl)(Cl)Cl	inactive	inactive	inactive	inactive	inactive	inactive	inactive	–	inactive	inactive	–	–	–	–
Nc1cnn(-c2ccccc2)c(=O)c1Cl	inactive	inactive	inactive	inactive	inactive	inactive	inactive	inactive	inactive	inactive	–	–	–	–
CC(=O)CC(c1ccc(Cl)cc1)c1c(O)c2ccccc2oc1=O (centres undefined)	inactive	inactive	inactive	inactive	inactive	32.1 µM (active)	inactive	inactive	inactive	inactive	–	–	–	–
COC(C)(C)C	inactive	inactive	inactive	inactive	inactive	inactive	inactive	inactive	inactive	inactive	–	–	–	–
CC1CCC(=O)O1 (centres undefined)	inactive	inactive	inactive	inactive	inactive	inactive	inactive	inactive	inactive	inactive	–	–	–	–
CCCCN(CCCCO)N=O	inactive	inactive	inactive	inactive	inactive	inactive	inactive	inactive	inactive	inactive	–	–	–	–

SMILES	Potency [1]	Potency [2]	Potency [3]	Potency [4]	Potency [5]	Potency [6]	outcome [7]	outcome [8]	outcome [9]	outcome [10]	fluorescence, relative to Rose Bengal [7]	fluorescence, % of fluorescein control [8]	fluorescence, % of triamterene [9]	fluorescence, % of fluorescent control [10]
CCOC(=O)/C=C(C)/C=C/C[C@@H](C)CCCC(C)C	inactive	inactive	inactive	inactive	inactive	inactive and 54.5 µM (active)	inactive	inactive	inactive	inactive	–	–	–	–
CN(C)CCc1ccc(O)cc1	inactive	inactive	inactive	inactive	inactive	inactive	inactive	inactive	inactive	inactive	–	–	–	–
[Cl][Sn]([Cl])([Cl])[Cl]	inactive	inactive	inactive	inactive	inactive	inactive	inactive	inactive	inactive	inactive	–	–	–	–
Nc1cc(Cl)ccc1O	26.4 µM (active)	inactive	inactive	23.5 µM (active)	inactive	9.37 µM (active)	inactive	inactive	inactive	inactive	–	–	–	–
ClC(Cl)(Cl)C(Cl)(Cl)Cl	inactive	inactive	inactive	inactive	inactive	inactive	inactive	inactive	inactive	inactive	–	–	–	–
[O]=[Cd]	inactive	inactive	inactive	inactive	inactive	inactive	inactive	inactive	inactive	inactive	–	–	–	–
O=C(O)c1ccc2[nH]cc(CCCCN3CC=C(c4ccccc4)CC3)c2c1	inactive	inactive	inactive	inactive	inactive	inactive	inactive	–	inactive	inactive	–	–	–	–
ClCCOCOCCCl	inactive	inactive	inactive	inactive	inactive	inactive	inactive	inactive	inactive	inactive	–	–	–	–
CS(=O)(=O)c1cc(C(F)(F)F)ccc1C(=O)c1cnoc1C1CC1	inactive	inactive	inactive	inactive	inactive	inactive	inactive	inactive	inactive	inactive	–	–	–	–
NC(=O)O	inactive	inactive	inactive	inactive	inactive	inactive	inactive	inactive	inactive	inactive	–	–	–	–
CC(=O)[C@H]1CC[C@H]2[C@@H]3CC[C@H]4C[C@H](O)CC[C@]4(C)[C@H]3C(=O)C[C@]12C	inactive	inactive	inactive	inactive	inactive	inactive	–	inactive	inactive	inactive	–	–	–	–
CCC(C)n1c(=O)[nH]c(C)c(Br)c1=O (centres undefined)	inactive	inactive	inactive	inactive	inactive	–	inactive	inactive	inactive	inactive	–	–	–	–
CC1CCCCC1NC(=O)Nc1ccccc1 (centres undefined)	inactive	inactive	inactive	inactive	inactive	21.7 µM (active)	–	inactive	inactive	inactive	–	–	–	–
CC(C)COP(=O)(OCC(C)C)OCC(C)C	inactive	inactive	inactive	inactive	inactive	–	inactive	inactive	inactive	inactive	–	–	–	–
O=C(N[C@H]1CN2CCC1CC2)c1cc2ccoc2cn1	inactive	inactive	inactive	inactive	inactive	–	inactive	inactive	inactive	inactive	–	–	–	–
CN1CCC(O)(c2ccc(F)cc2)C(C(=O)c2ccc(F)cc2)C1 (centres undefined)	inactive	inactive	inactive	inactive	inactive	–	inactive	inactive	inactive	inactive	–	–	–	–
Cc1nc(N)nc(N)n1	inactive	inactive	inactive	inactive	inactive	–	inactive	inactive	inactive	inactive	–	–	–	–
CCCCP(CCCC)CCCC	inactive	inactive	inactive	inactive	inactive	–	inactive	inactive	inactive	inactive	–	–	–	–
CC(C1CC1)C(O)(Cn1cncn1)c1ccc(Cl)cc1 (centres undefined)	inactive	inactive	inactive	inactive	inactive	–	inactive	inactive	inactive	inactive	–	–	–	–
CCOP(=S)(OCC)Oc1nc(Cl)n(C(C)C)n1	inactive	inactive	inactive	inactive	inactive	inactive	–	inactive	inactive	inactive	–	–	–	–
NC(=O)c1cc([N+](=O)[O-])cc([N+](=O)[O-])c1	inactive	inactive	inactive	inactive	inactive	inactive	inactive	–	inactive	inactive	–	–	–	–
N#CCNCC#N	inactive	inactive	inactive	inactive	inactive	inactive	–	inactive	inactive	inactive	–	–	–	–
CCCCc1c(C)nc(NCC)[nH]c1=O	inactive	inactive	inactive	inactive	inactive	–	inactive	inactive	inactive	inactive	–	–	–	–
CC(C=O)Cc1ccc2c(c1)OCO2 (centres undefined)	inactive	inactive	inactive	inactive	inactive	–	inactive	inactive	inactive	inactive	–	–	–	–
